This passage reports growth inhibition results from PubChem BioAssay (NCI).

Structures are written as SMILES. About 79,000 compounds went through this panel and 15% of them were active in at least one assay; those are over-represented in the sample as a whole. Values without a mark were called inactive. No stated cut-off is given here; in the data, active means growth inhibition above about 70%; inactive means the rest.

One assay can be described thus: NCI Yeast Anticancer Drug Screen. Data for the rad50 strain (AID 155).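 Further: 0% = growth of vehicle-only cultures of the same strain.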 Particulars: S. cerevisiae rad50 strain growth inhibition; at 50.0 µM; active compounds read high. Put shortly: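 DNA repair mutant yeast, compound exposure, growth read-out; inhibition is taken relative to vehicle.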
With `COC(=O)n1sc(SC)nc1=N`, the growth inhibition is 3.75%.

As to `CC(=O)CC(=O)Nc1cccc(C)c1`, the growth inhibition is -13.9%.

Regarding `Cc1ccc(S(=O)(=O)N(Cc2cccc([N+](=O)[O-])c2)c2ccc(C(=O)O)cc2)cc1`, the growth inhibition was 8.45%.

As to `COC(=O)/C=C(\S/C=C(/c1ccccc1)N1CCn2c(C(=O)c3ccccc3)c(C(=O)OC)c(C(=O)OC)c21)C(=O)OC`, the growth inhibition was 27.4%.

`CCN(CC)C(=O)C1(C)NS(=O)(=O)c2ccccc2C1=O` (stereo not given): the growth inhibition is -7.05%.

In the case of `CC12CCC(=O)C=C1CCC1C2C(=O)CC2(C)C1CCC2(O)C(=O)Cn1c(=O)[nH]cc(F)c1=O` (stereo not given), the growth inhibition is 5.95%.

For the molecule `CC(C)(C=O)OC(=O)c1cc([N+](=O)[O-])cc([N+](=O)[O-])c1`, the growth inhibition was 7.2%.

`Cc1ccc(NC(=O)Oc2ccc3ccccc3c2)cc1NC(=O)Oc1ccc2ccccc2c1`: the growth inhibition is 1.35%.

As to `CN1CCCC1c1cccnc1.O=C(O)c1ccccc1O.O=C([O-])c1ccccc1[OH2+].O=C([O-])c1ccccc1[OH2+].[Mn+2]` (stereo not given), the growth inhibition was -3.05%.

Turning to `CCOC(=O)c1c(C)c2c(n1C)CCC(C(=O)OCC)C2=O` (stereo not given), the growth inhibition was -3.15%.

On to `CC(C)C1CCC(=O)CC1`, for which the growth inhibition is 9.9%.

For the molecule `CCS(=O)c1ncc2cnccn12` (stereo not given), the growth inhibition is 2.35%.

For the molecule `NC(N)=Nc1nc2ccc(Cl)cc2[nH]1`, the growth inhibition was 29.2%.

`Cc1c(CCO)sc[n+]1CC(=O)c1ccccc1`: the growth inhibition was -14.5%.

`Fc1ccc(N=Cc2ccc(C=Nc3ccc(F)cc3)cc2)cc1`: the growth inhibition is 20.9%.

As to `O=C(CC(=O)c1ccc(Cl)cc1)c1ccc(Cl)cc1`, the growth inhibition was 12.9%.

In the case of `O=[N+]([O-])CC1=CCCCC1`, the growth inhibition is 30.6%.

On to `COC(=O)C(C(=O)C(=O)Nc1nc2ccc(OC)cc2s1)c1cnc2ccccc2n1` (stereo not given), for which the growth inhibition was -13.2%.

For `O=c1oc2ccc(Cl)cc2c(OCCO)c1Cl`, the growth inhibition is -5.2%.

For the molecule `CCC(CC)OC(=O)Nc1cccc2ccccc12`, the growth inhibition is -16.4%.

`CN1CCC(O)(C(C)(C)C)CC1`: the growth inhibition is -5.05%.

Take `CCOC(=O)C(NNc1ccccc1)C(=O)C(F)(F)F` (stereo not given): the growth inhibition is 10.9%.

In the case of `CN(C)Cc1cc(N=Nc2ccc(Cl)cc2)ccc1O`, the growth inhibition was 26.9%.

As for `CN(C)N=Nc1c(Cl)cccc1Cl`, the growth inhibition was 3.35%.

Consider `CC(=O)Nc1cccc(C)n1`, for which the growth inhibition was -17.8%.

Consider `CC(CCCSC(=N)N)SC(=N)N` (stereo not given), for which the growth inhibition was 4.9%.

For `Cc1ccc(S(=O)(=O)Nc2ccc(S(C)(=O)=O)cc2)cc1`, the growth inhibition is 2.4%.

Regarding `COc1cc2c(cc1OC)-c1ccc3cc4c(cc3c1N(C)C2)OCO4`, the growth inhibition was -3.8%.

In the case of `C=CCOC(=O)c1c(Cl)c(Cl)c(Cl)c(Cl)c1C(=O)O`, the growth inhibition is 18.4%.

As for `O=C1NC(=O)C(c2ccc(Cl)cc2)N1` (stereo not given), the growth inhibition was 0%.

For the molecule `O=C(O)CCCCCC1=CCCCC1`, the growth inhibition was 11.9%.

Regarding `CC(C)=CCC/C(C)=C\COC=O`, the growth inhibition is 23%.

Regarding `COc1cccc(-c2nnc(-c3cccc(OC)c3)o2)c1`, the growth inhibition is 25.4%.

`CCCCCCCCC(=O)OCC(=O)c1ccc(-c2ccccc2)cc1`: the growth inhibition was 10.8%.

As for `CCCCCCCCCCCCCCCCCCCCCCBr`, the growth inhibition is 4.95%.

Take `C[Si](C)(C)C#CCOC=C1CC1`: the growth inhibition was 26%.

Regarding `Cc1cc(Cl)ccc1N1C(=O)C(=O)C(c2nc3ccccc3s2)C(=O)C1=O`, the growth inhibition was -4.1%.

Take `CCOC(=O)/C=C/SCCCC(=O)O`: the growth inhibition is 1.5%.

On to `Cc1cc(C)c(C(=O)c2cccc(Cl)c2)c(C)c1`, for which the growth inhibition is -13%.

With `O=NN(CCCl)C(=O)N(C1CCCCC1)C1CCCCC1`, the growth inhibition was 8.5%.

The next assay can be described thus: NCI Yeast Anticancer Drug Screen. Data for the mec2-1 strain (AID 157). Particulars: S. cerevisiae mec2-1 strain, at 50.0 µM, active compounds read high. In a few lines: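 Vehicle-treated cultures served as reference for growth inhibition of compound-exposed mec2-1 yeast.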
For the molecule `COC(=O)n1sc(SC)nc1=N`, the growth inhibition is -3.95%.

Turning to `CC(=O)CC(=O)Nc1cccc(C)c1`, the growth inhibition was -15.7%.

For the molecule `Cc1ccc(S(=O)(=O)N(Cc2cccc([N+](=O)[O-])c2)c2ccc(C(=O)O)cc2)cc1`, the growth inhibition is 4.55%.

Regarding `COC(=O)/C=C(\S/C=C(/c1ccccc1)N1CCn2c(C(=O)c3ccccc3)c(C(=O)OC)c(C(=O)OC)c21)C(=O)OC`, the growth inhibition is 32.6%.

`CCN(CC)C(=O)C1(C)NS(=O)(=O)c2ccccc2C1=O` (stereo not given): the growth inhibition was 10.1%.

For the molecule `CC12CCC(=O)C=C1CCC1C2C(=O)CC2(C)C1CCC2(O)C(=O)Cn1c(=O)[nH]cc(F)c1=O` (stereo not given), the growth inhibition is -5.8%.

Consider `CC(C)(C=O)OC(=O)c1cc([N+](=O)[O-])cc([N+](=O)[O-])c1`, for which the growth inhibition was -14.2%.

Regarding `Cc1ccc(NC(=O)Oc2ccc3ccccc3c2)cc1NC(=O)Oc1ccc2ccccc2c1`, the growth inhibition is -19.4%.

`CN1CCCC1c1cccnc1.O=C(O)c1ccccc1O.O=C([O-])c1ccccc1[OH2+].O=C([O-])c1ccccc1[OH2+].[Mn+2]` (stereo not given): the growth inhibition was -0.4%.

Take `CCOC(=O)c1c(C)c2c(n1C)CCC(C(=O)OCC)C2=O` (stereo not given): the growth inhibition was 9.4%.

As for `CC(C)C1CCC(=O)CC1`, the growth inhibition is 0.35%.

For `CCS(=O)c1ncc2cnccn12` (stereo not given), the growth inhibition was 1.3%.

In the case of `NC(N)=Nc1nc2ccc(Cl)cc2[nH]1`, the growth inhibition was 1%.

Regarding `Cc1c(CCO)sc[n+]1CC(=O)c1ccccc1`, the growth inhibition is -19%.

Consider `Fc1ccc(N=Cc2ccc(C=Nc3ccc(F)cc3)cc2)cc1`, for which the growth inhibition is 30.1%.

As to `O=C(CC(=O)c1ccc(Cl)cc1)c1ccc(Cl)cc1`, the growth inhibition is 14.5%.

Take `O=[N+]([O-])CC1=CCCCC1`: the growth inhibition is 12.2%.

As to `COC(=O)C(C(=O)C(=O)Nc1nc2ccc(OC)cc2s1)c1cnc2ccccc2n1` (stereo not given), the growth inhibition is -23.2%.

In the case of `O=c1oc2ccc(Cl)cc2c(OCCO)c1Cl`, the growth inhibition was 4.55%.

`CCC(CC)OC(=O)Nc1cccc2ccccc12`: the growth inhibition is -9.65%.

In the case of `CN1CCC(O)(C(C)(C)C)CC1`, the growth inhibition is -5.15%.

Turning to `CCOC(=O)C(NNc1ccccc1)C(=O)C(F)(F)F` (stereo not given), the growth inhibition is 3.2%.

With `CN(C)Cc1cc(N=Nc2ccc(Cl)cc2)ccc1O`, the growth inhibition is 7.3%.

For `CN(C)N=Nc1c(Cl)cccc1Cl`, the growth inhibition was 26.7%.

Turning to `CC(=O)Nc1cccc(C)n1`, the growth inhibition is -3.2%.

For `CC(CCCSC(=N)N)SC(=N)N` (stereo not given), the growth inhibition is -3.5%.

Consider `Cc1ccc(S(=O)(=O)Nc2ccc(S(C)(=O)=O)cc2)cc1`, for which the growth inhibition was -4.2%.

For `COc1cc2c(cc1OC)-c1ccc3cc4c(cc3c1N(C)C2)OCO4`, the growth inhibition is -36.6%.

As for `C=CCOC(=O)c1c(Cl)c(Cl)c(Cl)c(Cl)c1C(=O)O`, the growth inhibition was 7.85%.

Regarding `O=C1NC(=O)C(c2ccc(Cl)cc2)N1` (stereo not given), the growth inhibition was -10.8%.

As for `O=C(O)CCCCCC1=CCCCC1`, the growth inhibition was 33.2%.

Turning to `CC(C)=CCC/C(C)=C\COC=O`, the growth inhibition was 12.4%.

On to `COc1cccc(-c2nnc(-c3cccc(OC)c3)o2)c1`, for which the growth inhibition was -12.1%.

In the case of `CCCCCCCCC(=O)OCC(=O)c1ccc(-c2ccccc2)cc1`, the growth inhibition is -15.3%.

Regarding `CCCCCCCCCCCCCCCCCCCCCCBr`, the growth inhibition is 4.8%.

On to `C[Si](C)(C)C#CCOC=C1CC1`, for which the growth inhibition was -39.5%.

Regarding `Cc1cc(Cl)ccc1N1C(=O)C(=O)C(c2nc3ccccc3s2)C(=O)C1=O`, the growth inhibition was 13.7%.

As to `CCOC(=O)/C=C/SCCCC(=O)O`, the growth inhibition was -1.5%.

`Cc1cc(C)c(C(=O)c2cccc(Cl)c2)c(C)c1`: the growth inhibition was 4.7%.

As for `O=NN(CCCl)C(=O)N(C1CCCCC1)C1CCCCC1`, the growth inhibition is -3.95%.
